Results taken from the supplement of paper PMC10338343.
± gives the standard deviation.

The sequences below were run on MILI (PIWIL2) piRISC loaded with piRNA #1 (26 nt) (assay: pre-steady-state target cleavage rate (min^-1); guide: piRNA #1 5'p-UGAGGUAGUAGGUUGUAUAGUAUCCA; MIWI and MILI are mouse PIWI proteins and EfPiwi is from a freshwater sponge; tags in brackets are library labels; higher = faster piRNA-guided slicing of the target). Conditions: auxiliary factor: 500 nM mouse GTSF1.
How it was run: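 The method was Cleave-'n-Seq, in which uncleaved targets from a transcribed, DNA-blocked target RNA library were sequenced after exposure to active affinity-purified piRISC carrying one synthetic guide, with or without GTSF1 partner protein. Reactions contained 0.1 nM library, 1 nM piRISC and, where present, 500 nM GTSF1 in HEPES–potassium acetate buffer at 33 °C for 0–8 or 0–960 min. Reads were normalised to depth and to weakly complementary targets, three trials were pooled, and k3 was capped at 0.0001 min^-1. The pre-steady-state cleavage rate came from a burst-and-steady-state fit.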

Sequence | pre-steady-state target cleavage rate
GGAGACCAUACUAAACAACCUAGUACCUCA | 0.0362 ± 0.0083
GGAGAGGAUUCUUUACAACCUACUACCUCA | 0.167 ± 0.013
GGAGACCUAUGUAUUCUACCUACUACCUCA | 0.0111 ± 0.0026
GGAGACCUAUCUAUACAACCUACUAUCCUCA | 0.193 ± 0.023
GGAGACCUAUGAUAUCAACCUAGCUACCUCA | 0.00339 ± 0.0024
GGAGACCUAUCUAAAGAACCUACUACCUCA | 0.0183 ± 0.0054
GGAGACCAUACUAUACAACGUACUAGCUCA | 0.00786 ± 0.0034
GGAGAGCAUACUAUACUACCUACUACCUCA | 0.195 ± 0.016
GGAGACCAUAGUAUACAACCUUCUACCUCA | 0.0111 ± 0.0041
GGAGACCUAACUAUACAACCUACUACUUCA | 0.084 ± 0.02
GGAGAGGAUACUAUACAACGAACUACCUCA | 0.0031 ± 0.0019
GGAGACCUAACUAUACAACCUACGUACCUCA | 0.0356 ± 0.015
GGAGACCUUUCUUUACAACCUACUACCUCA | 0.07 ± 0.012
GGAGACCUAAGUAUACAUCCUACUACCUCA | 0.0911 ± 0.0089
GGAGACCUAUGUAUACAACGAACUACCUCA | 0.00287 ± 0.002
GGAGACCUAUCAAUACAACCUACAACCUCA | 0.0677 ± 0.015
GGAGACCUUACAAUACAACCUACUACCUGA | 0.0872 ± 0.013
GGAGACCUAUGAUAACAACCUACUACCGUCA | 0.00366 ± 0.0026
GGAGACCUAUGAAUACAACCUACUACCUACA | 0.00696 ± 0.0027
GGAGACGAAACUAUAGAACCUACUACCUCA | 0.146 ± 0.014
GGAGACCUUACUAUACAACCUACUCACCUCA | 0.17 ± 0.018
GGAGACCAUAGUAUACAACCUACUUCCUCA | 0.073 ± 0.014
GGAGACCUAUGAUAUGUUCCUACUACCUCA [g2:g12:cont:t1A] | < 0.0001
GGAGACCUAUCUCAUACAACCUACUACCUCA | 0.0664 ± 0.01
